High-throughput results: PubChem, National Center for Advancing Translational Sciences (NCATS)
Compounds with a hit are over-represented: about 7.3% of the library has one in this group of screens.
Rab9 prom act: activators of Rab9 promoter; Huh7 Rab9 promoter-luciferase reporter, luminescence, 24 h; Potency, µM (titrated, usually from 9.22 µM), for the others: at the highest dose activation, negative = inhibition, actives largely listed as activators; 2.8% of 320,000 active; note: % of control where 0% means no effect; nearly all actives have a fitted effect of over 60% in size
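Cells were plated at 1500 per well in reduced-serum medium with 10% FBS and left 2 h. Compound in DMSO was then added for 24 h at 37 °C. Reporter signal was read by luminescence after 10 min with luciferase detection reagent.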
SMN2 splice enh: enhancers of SMN2 splice variant expression; 2.8% of 210,000 active; AID 1458; Potency, µM (highest dose often 46.1 µM), for inactives: top-dose activity change, positive = activation, actives largely listed as activators; HEK293 SMN2-luciferase splicing reporter, luminescence, 30-36 h; note: % of control where 0% means no effect; nearly all actives have a fitted effect of over 55% in size
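HEK293 cells carry an SMN2 minigene-luciferase reporter in which exon 7 inclusion puts luciferase in frame. Cells were seeded at 2000 cells/well, attached for 10-12 hours, then exposed to compounds for 30-36 hours at 37C before ONE-Glo luminescence.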
ELG1 genotoxic: induces genotoxicity in HEK293T cells with luciferase-tagged ELG1; HEK293T ELG1-luciferase reporter, luminescence, 16 h; Potency, µM (titrated, usually from 46 µM), without a hit: at the top dose activity change, positive = activation, most hits filed as activators; 1.3% of 330,000 active; AID 504466; note: % of control where 0% means no effect; nearly all actives have a fitted effect of over 60% in size
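16 hr compound incubation (37 °C, 5% CO2) of HEK293T cells carrying luciferase-tagged ELG1; luciferase then measured by ONE-Glo luminescence after 30 min at RT.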
FLuc modulator: inhibits or activates purified firefly luciferase, miR-21 counter-screen. purified FLuc, Km substrates, luminescence inhibition. Potency, µM (titrated, usually from 57.5 µM), for inactives: top-dose activity change, negative = inhibition, most hits filed as inhibitors. 6.9% of 360,000 active. AID 588342;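 note: plate controls were vehicle for no effect and reference inhibitor for full effect; nearly all actives have a fitted effect of over 55% in size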
Target sequence (P08659 whole entry, looked up): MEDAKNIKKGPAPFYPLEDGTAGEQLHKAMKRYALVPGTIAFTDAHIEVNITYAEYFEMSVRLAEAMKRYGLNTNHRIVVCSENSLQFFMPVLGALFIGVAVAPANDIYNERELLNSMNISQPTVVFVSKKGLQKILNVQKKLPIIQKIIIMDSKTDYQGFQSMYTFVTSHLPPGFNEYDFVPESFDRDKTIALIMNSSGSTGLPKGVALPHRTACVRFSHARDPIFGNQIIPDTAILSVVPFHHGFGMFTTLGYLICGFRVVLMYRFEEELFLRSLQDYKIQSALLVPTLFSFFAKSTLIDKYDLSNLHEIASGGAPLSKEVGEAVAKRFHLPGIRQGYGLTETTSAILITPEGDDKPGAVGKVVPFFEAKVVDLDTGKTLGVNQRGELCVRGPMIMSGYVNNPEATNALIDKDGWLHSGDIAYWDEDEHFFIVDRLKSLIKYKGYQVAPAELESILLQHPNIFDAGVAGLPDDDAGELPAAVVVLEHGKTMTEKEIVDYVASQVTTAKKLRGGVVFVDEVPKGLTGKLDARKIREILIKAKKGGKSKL
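Purified P. pyralis luciferase, 10 nM final, with Km-level 10 uM D-luciferin and 10 uM ATP in 50 mM Tris acetate pH 7.5, 10 mM Mg acetate, 0.01% Tween-20, 0.05% BSA; 6-point qHTS titration about 60 µM downward; luminescence read.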
NPC1 prom act: activates the NPC1 promoter; Huh7 NPC1 promoter luciferase reporter, 24 h; Potency, µM (doses to about 9.22 µM), for the others: top-dose activation, hits mostly activators; 2.4% of 320,000 active; note: % of control where 0% means no effect; nearly all actives have a fitted effect of over 60% in size
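NPC1 promoter–luciferase Huh7 cells; 24 h compound; luminescence.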
p53 reactivation: restores transcriptional activity of mutant p53; H1299 p53-A138V BP100-luciferase reporter, luminescence, 24 h; Potency, µM (titrated, usually from 92.2 µM), without a hit: top-dose activity change, positive = activation, most hits filed as activators; 0.063% of 320,000 active; AID 504706; note: % of control where 0% means no effect; nearly all actives have a fitted effect of over 45% in size
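p53-null H1299 cells stably carrying temperature-sensitive p53-A138V and a BP100-luciferase reporter were pinned with compounds (4-point, 1:5 series) and held 24 hrs at 37 deg C. Luminescence was read 10 min after detection reagent.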
An asterisk follows results filed as active; ? = inconclusive; . = not tested or not shown; ! = not active in a repeat; [ ] = remark or other dose. Calls come from the whole dose curve; as a rule, active = well fitted curve in the direction sought with a large enough effect; inconclusive = small, poorly fitted or top-dose-only effect, or another doubt; inactive = no such curve, though single readings can be large; an effect the other way counts as inactive or inconclusive. Potency is the fitted concentration of half-maximal effect.

SMILES | Rab9 prom act | SMN2 splice enh | ELG1 genotoxic | FLuc modulator | NPC1 prom act | p53 reactivation
COc1ccc(NC(=O)O/N=C2/CCCc3ccc(OC)cc32)cc1 | -27.7% | . | 1.5% | ? | -3.6% | 8.5%
Fc1ccccc1NC(=S)NCCc1cccc(Cl)c1 | ? | . | 15.8% | 23.9µM* | ? | ?
Cc1ccc(-c2cc3nc(C)cc(NCc4ccco4)n3n2)cc1 | 16.7% | 12.6µM* | 4.11µM* | 2.39µM* | 2.82µM* | ?
CCCCOc1ccc(-c2ncc(N)cn2)cc1 | 2.82µM* | . | ? | 6.75µM* | 1.78µM* | 18.7%
O=C(O)COc1ccc(C(=O)Cc2ccc3c(c2)OCCCO3)c(O)c1 | -3.0% | -21.8% | -2.8% | 26.9µM* | -2.9% | -4.0%
C=CCn1c(SCC(=O)Nc2ccc(N3CCOCC3)cc2)nnc1-c1ccncc1 | 9.3% | . | 0.6% | ? | 8.1% | 7.8%
Cc1c(C(=O)Nc2cc(F)cc(F)c2)cnn1-c1ccccc1 | 2.51µM* | . | ? | 7.57µM* | 1.26µM* | ?
O=C(NCC(c1ccco1)S(=O)(=O)c1cccs1)c1ccc(F)c(F)c1 (centres undefined) | . | . | . | 3.7% | . | .
Cc1ccc2oc(-c3cccc(NC(=O)C4CCCO4)c3)nc2c1 (centres undefined) | 17.8% | 12.6µM* | 20.6µM* | 4.26µM* | 17.9% | 1.9%
CCCCCNCCCCC | . | -3.4% | . | . | . | .
COc1cccc(Nc2ncc3nc(CCc4ccccc4)c(=O)n(CCC#N)c3n2)c1 | . | -8.2% | . | . | . | .
COc1ccccc1Nc1nn2c(=O)c3ccc(C(=O)NCCC4=CCCCC4)cc3nc2s1 | . | . | . | 5.2% | . | .
CCOC(=O)c1ccc(NC(=O)CN2c3ccccc3S(=O)(=O)c3ccccc32)cc1 | . | . | . | -1.0% | . | .
S=C(Nc1ccccc1)Nc1cc(Cl)ccc1Oc1ccccc1 | -8.7% | -67.1% | -5.0% | 2.6% | -2.5% | -0.6%
O=S(=O)(Nc1cccc(-c2ccc(N3CCCCCC3)nn2)c1)c1ccc(C(F)(F)F)cc1 | ? | . | ? | 9.53µM* | 22.8% | ?
N#Cc1ccc(CSc2nnc(Nc3ccccc3)s2)cc1 | -5.1% | -21.8% | 2.5% | -1.3% | -1.0% | -4.1%
C/C(=N\NC(=O)c1nn(C)c(C)c1Br)c1cccc(NC(=O)c2ccoc2C)c1 | ? | 9.2% | 15.7% | 2.39µM* | 25.9% | 19.3%
COc1ccc(C2CC(c3ccccc3)=NN2c2ccc(Cl)c(C(=O)O)c2)cc1 (centres undefined) | 0.3% | . | 5.5% | 21.3µM* | -0.5% | 5.8%
Cc1ccc(/C(N)=N/OC(=O)c2cccc(Cn3cc(C(F)(F)F)ccc3=O)c2)cc1 | 9.8% | . | 1.7% | 21.3µM* | ? | 5.7%
CCOc1ccccc1CNCCCSc1nnnn1C | . | . | . | 0.7% | . | .
CCc1ccc(OCC(=O)NNC(=O)CNC(=O)c2ccc(Br)o2)cc1 | 0.5% | . | 4.9% | ? | 0.0% | -2.4%
Cc1cc(C)c2oc(-c3ccc(C)c(NC(=O)/C=C/c4ccco4)c3)nc2c1 | . | -8.6% | . | 21.3µM* | . | .
COc1cccc(-c2cc(C(=O)Nc3cc(C)on3)no2)c1 | 0.3% | -15.2% | ? | ? | 5.6% | ?
O=C(Nc1ccccc1Cl)c1sc2cccc(Cl)c2c1Cl | . | -7.9% | . | ? | . | .
COc1cc(C(=O)OCc2cc(=O)n3ccsc3n2)cc(OC)c1OC | . | . | . | 3.2% | . | .
SMILES | Rab9 prom act | SMN2 splice enh | ELG1 genotoxic | FLuc modulator | NPC1 prom act | p53 reactivation
CC(=O)NC(Cc1ccccc1)C(=O)OCC(=O)c1ccc(Br)cc1 (centres undefined) | 0.7% | 16.9% | 1.0% | -7.8% | 2.0% | -3.0%
Nc1c(C(=O)Nc2ccc3c(c2)OCCO3)nnn1Cc1ccc(Br)cc1 | 1.12µM* | . | ? | ? | 1.58µM* | ?
Cc1ccc(NC(=O)/C(C#N)=C(\N)C(Cl)(Cl)Cl)nc1 | ? | . | ? | 2.13µM* | ? | ?
COc1ccc(Nc2nc(N)c([N+](=O)[O-])c(NCCO)n2)cc1 | 1.0% | . | 8.0% | ? | 16.6% | 4.4%
CCc1ccc(C2CC(=O)c3c([nH]c(C(=O)OC4CCCCCC4)c3C)C2)cc1 (centres undefined) | . | -1.2% | . | -2.9% | . | .
CC(C)=CCn1cnc2c1c(=O)n(C)c(=O)n2C | . | 1.3% | . | . | . | .
COc1ccc(-n2c(C)cc(/C=C(\C#N)C(=O)NCc3ccco3)c2C)cc1 | 0.2% | -7.4% | -0.1% | 12µM* | 8.0% | 1.9%
O=C(Nc1cccc(-c2nc3ccccc3[nH]2)c1)c1cccc(NC(=O)c2ccco2)c1 | 0.9% | -89.6% | -23.4% | ? | 19.4% | -43.4%
Cc1ccc(CCNC(=O)c2ccc(CSc3nc4ccncc4n3Cc3ccc(F)cc3)cc2)cc1 | . | -2.2% | . | 0.4% | . | .
Cc1cccc2sc(NC(=O)C3CCCO3)nc12 (centres undefined) | ? | 20µM* | ? | ? | ? | ?
CCn1c(=O)cc(SCC(=O)N2CCN(C3CCCCC3)CC2)c2ccccc21 | -10.9% | 10µM* | 15.0% | 3.0% | -6.6% | -8.2%
CCn1c(SCC(=O)Nc2ccc(C(C)=O)cc2)nc2ccccc21 | ? | ? | 16.4µM* | ? | ? | ?
CCc1ccc2oc(C(=O)Nc3nonc3C)c(C)c2c1 | 0.631µM* | . | 3.26µM* | 2.13µM* | 0.316µM* | ?
Cc1noc(C)c1-c1ccc2ncnc(NCc3ccccc3)c2c1 | . | 2.82µM* | . | . | . | .
CO[C@]12C[C@@H](COC(=O)c3cncc(Br)c3)CN(C)[C@@H]1Cc1cn(C)c3cccc2c13 | . | -7.5% | . | . | . | .
